# PubChem BioAssay AID1159580 (chemical genetic matrix, 2015)
# Several values for one entry are separate records, joined by “and”; a condition that tells them apart may be missing. Identical values can stand only once. Hit rate of the full screen: of about 5,500 compounds, about 2,000 (36%) were called active. Roughly 18% stayed inconclusive and do not appear here. Rule as the data show it: active = normalized growth mostly below about 0.91 (no sharp cut-off); inconclusive = no clear call, values can overlap the other calls; inactive = mostly above about 0.92. The list shows a part of the results.
# Test: chemical genetic growth profiling, strain panel (AID 1159580);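 also: tested at 20 µM; growth read once vehicle control cultures reached saturation at 30 °C; 1 = growth at the plate median or of vehicle wells; lower values mean less growth of the strain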
# Conditions: S. cerevisiae deletion strains, growth OD
compound,measurement,setting,value
CC1=C2C(=CO[C@H](C)[C@H]2C)C(=O)C(C(=O)O)=C1O,normalized growth,"locus YAL021C, strain ccr4, stronger effect = lower value",0.993 (inactive)
same,normalized growth,"locus YAL026C, strain drs2, stronger effect = lower value",0.982 (inactive)
same,normalized growth,"locus YAL030W, strain snc1, stronger effect = lower value",0.977 (inactive)
same,normalized growth,"locus YBL061C, strain skt5, stronger effect = lower value",0.977 (inactive)
same,normalized growth,"locus YBR009C, strain hhf1, stronger effect = lower value",0.975 (inactive)
same,normalized growth,"locus YBR021W, strain FUR4, stronger effect = lower value",0.995 (inactive)
same,normalized growth,"locus YBR023C, strain chs3, stronger effect = lower value",0.97 (inactive)
same,normalized growth,"locus YBR171W, strain sec66, stronger effect = lower value",0.981 (inactive)
same,normalized growth,"locus YBR229C, strain ROT2, stronger effect = lower value",0.978 (inactive)
same,normalized growth,"locus YBR231C, strain swc5, stronger effect = lower value",0.979 (inactive)
same,normalized growth,"locus YBR279W, strain paf1, stronger effect = lower value",0.989 (inactive)
same,normalized growth,"locus YCL011C, strain gbp2, stronger effect = lower value",0.975 (inactive)
same,normalized growth,"locus YCL016C, strain dcc1, stronger effect = lower value",0.967 (inactive)
same,normalized growth,"locus YCL029C, strain bik1, stronger effect = lower value",0.986 (inactive)
same,normalized growth,"locus YCL061C, strain MRC1, stronger effect = lower value",0.967 (inactive)
same,normalized growth,"locus YCL069W, strain vba3, stronger effect = lower value",0.991 (inactive)
same,normalized growth,"locus YCR088W, strain abp1, stronger effect = lower value",0.973 (inactive)
same,normalized growth,"locus YDL005C, strain med2, stronger effect = lower value",0.971 (inactive)
same,normalized growth,"locus YDL035C, strain GPR1, stronger effect = lower value",0.995 (inactive)
same,normalized growth,"locus YDL040C, strain nat1, stronger effect = lower value",0.98 (inactive)
same,normalized growth,"locus YDL074C, strain BRE1, stronger effect = lower value",0.996 (inactive)
same,normalized growth,"locus YDL101C, strain DUN1, stronger effect = lower value",0.989 (inactive)
same,normalized growth,"locus YDL134C, strain PPH21, stronger effect = lower value",0.996 (inactive)
same,normalized growth,"locus YDL185W, strain tfp1, stronger effect = lower value",0.991 (inactive)
same,normalized growth,"locus YDL192W, strain arf1, stronger effect = lower value",0.983 (inactive)
same,normalized growth,"locus YDR001C, strain nth1, stronger effect = lower value",0.98 (inactive)
same,normalized growth,"locus YDR069C, strain doa4, stronger effect = lower value",0.976 (inactive)
same,normalized growth,"locus YDR101C, strain arx1, stronger effect = lower value",0.983 (inactive)
same,normalized growth,"locus YDR137W, strain rgp1, stronger effect = lower value",0.912 (inactive)
same,normalized growth,"locus YDR150W, strain NUM1, stronger effect = lower value",0.981 (inactive)
same,normalized growth,"locus YDR159W, strain sac3, stronger effect = lower value",0.957 (inactive)
same,normalized growth,"locus YDR162C, strain NBP2, stronger effect = lower value",0.978 (inactive)
same,normalized growth,"locus YDR195W, strain ref2",0.969 (inactive)
same,normalized growth,"locus YDR297W, strain sur2, stronger effect = lower value",0.989 (inactive)
same,normalized growth,"locus YDR318W, strain mcm21, stronger effect = lower value",0.989 (inactive)
same,normalized growth,"locus YDR334W, strain swr1, stronger effect = lower value",0.991 (inactive)
same,normalized growth,"locus YDR335W, strain msn5, stronger effect = lower value",0.994 (inactive)
same,normalized growth,"locus YDR388W, stronger effect = lower value",0.979 (inactive)
same,normalized growth,"locus YDR392W, strain spt3, stronger effect = lower value",0.821 (inactive)
same,normalized growth,"locus YDR502C, strain sam2, stronger effect = lower value",0.971 (inactive)
same,normalized growth,"locus YEL003W, strain gim4, stronger effect = lower value",0.988 (inactive)
same,normalized growth,"locus YEL037C, strain rad23, stronger effect = lower value",0.997 (inactive)
same,normalized growth,"locus YEL061C, strain CIN8 (second series), stronger effect = lower value",0.99 (inactive)
same,normalized growth,"locus YEL061C, strain CIN8, stronger effect = lower value",0.979 (inactive)
same,normalized growth,"locus YER015W, strain faa2, stronger effect = lower value",0.98 (inactive)
same,normalized growth,"locus YER016W, strain bim1, stronger effect = lower value",0.976 (inactive)
same,normalized growth,"locus YER110C, stronger effect = lower value",0.985 (inactive)
same,normalized growth,"locus YER111C, strain swi4, stronger effect = lower value",0.983 (inactive)
same,normalized growth,"locus YER155C, strain BEM2 (second series), stronger effect = lower value",0.938 (inactive)
same,normalized growth,"locus YER155C, strain BEM2, stronger effect = lower value",0.982 (inactive)
same,normalized growth,"locus YER167W, strain BCK2, stronger effect = lower value",0.969 (inactive)
same,normalized growth,"locus YFR010W, strain ubp6, stronger effect = lower value",0.991 (inactive)
same,normalized growth,"locus YGL078C, strain dbp3, stronger effect = lower value",0.987 (inactive)
same,normalized growth,"locus YGL086W, strain mad1, stronger effect = lower value",0.96 (inactive)
same,normalized growth,"locus YGL167C, strain pmr1, stronger effect = lower value",0.963 (inactive)
same,normalized growth,"locus YGL173C, strain kem1, stronger effect = lower value",0.983 (inactive)
same,normalized growth,"locus YGL227W, strain vid30, stronger effect = lower value",0.989 (inactive)
same,normalized growth,"locus YGL240W, strain doc1, stronger effect = lower value",0.97 (inactive)
same,normalized growth,"locus YGL248W, strain PDE1, stronger effect = lower value",0.991 (inactive)
same,normalized growth,"locus YGL253W, strain hxk2, stronger effect = lower value",1.01 (inactive)
same,normalized growth,"locus YGR135W, strain pre9, stronger effect = lower value",0.999 (inactive)
same,normalized growth,"locus YGR229C, strain SMI1, stronger effect = lower value",0.989 (inactive)
same,normalized growth,"locus YGR252W, strain gcn5, stronger effect = lower value",1.06 (inactive)
same,normalized growth,"locus YHR013C, strain ard1, stronger effect = lower value",0.94 (inactive)
same,normalized growth,"locus YHR027C, strain rpn1, stronger effect = lower value",0.977 (inactive)
same,normalized growth,"locus YHR030C, strain SLT2, stronger effect = lower value",0.977 (inactive) and 0.85 (active)
same,normalized growth,"locus YHR079C, strain IRE1 (second series), stronger effect = lower value",0.985 (inactive)
same,normalized growth,"locus YHR079C, strain IRE1, stronger effect = lower value",0.794 (active)
same,normalized growth,"locus YHR094C, strain hxt1, stronger effect = lower value",0.975 (inactive)
same,normalized growth,"locus YHR129C, strain ARP1, stronger effect = lower value",0.982 (inactive)
same,normalized growth,"locus YHR142W, strain chs7, stronger effect = lower value",1.01 (inactive)
same,normalized growth,"locus YHR200W, strain rpn10, stronger effect = lower value",0.989 (inactive)
same,normalized growth,"locus YIL066C, strain RNR3, stronger effect = lower value",0.995 (inactive)
same,normalized growth,"locus YIL073C, strain SPO22, stronger effect = lower value",0.993 (inactive)
same,normalized growth,"locus YIL125W, strain kgd1, stronger effect = lower value",0.965 (inactive)
same,normalized growth,"locus YIR030C, strain dcg1, stronger effect = lower value",0.976 (inactive)
same,normalized growth,"locus YJL092W, strain hpr5, stronger effect = lower value",0.989 (inactive)
same,normalized growth,"locus YJL095W, strain BCK1 (second series), stronger effect = lower value",0.974 (inactive)
same,normalized growth,"locus YJL095W, strain BCK1, stronger effect = lower value",0.947 (inactive) and 0.851 (active)
same,normalized growth,"locus YJL115W, strain asf1, stronger effect = lower value",0.987 (inactive)
same,normalized growth,"locus YJL129C, strain trk1, stronger effect = lower value",0.927 (inactive)
same,normalized growth,"locus YJL134W, strain LCB3, stronger effect = lower value",0.975 (inactive)
same,normalized growth,"locus YJL154C, strain vps35, stronger effect = lower value",0.993 (inactive)
same,normalized growth,"locus YJL164C, strain tpk1, stronger effect = lower value",0.974 (inactive)
same,normalized growth,"locus YJL166W, strain qcr8, stronger effect = lower value",0.983 (inactive)
same,normalized growth,"locus YJL168C, strain set2, stronger effect = lower value",0.98 (inactive)
same,normalized growth,"locus YJL187C, strain SWE1 (second series), stronger effect = lower value",0.995 (inactive)
same,normalized growth,"locus YJL187C, strain SWE1, stronger effect = lower value",0.979 (inactive)
same,normalized growth,"locus YJR043C, strain POL32, stronger effect = lower value",1.02 (inactive)
